Reference: the supplement of paper PMC11732987, “Enantioselective OTUD7B fragment discovery through chemoproteomics screening and high-throughput optimisation” (Communications Chemistry, 2025)

Key:
Assay in all cases: log2 ratio of Biotin-Ahx-Ub-VS probe labelling (fragment/DMSO); higher = less target engagement (more negative = stronger competition), active = hit call of the paper (q ≤ 0.05, log2 ratio ≤ -1)
Conditions in all cases: compound concentration: 200 uM; treatment time: 3 h
USP34 = USP34 (UniProt Q70CQ2)
Chain of USP34 (Q70CQ2 whole entry, the tested form may be a part): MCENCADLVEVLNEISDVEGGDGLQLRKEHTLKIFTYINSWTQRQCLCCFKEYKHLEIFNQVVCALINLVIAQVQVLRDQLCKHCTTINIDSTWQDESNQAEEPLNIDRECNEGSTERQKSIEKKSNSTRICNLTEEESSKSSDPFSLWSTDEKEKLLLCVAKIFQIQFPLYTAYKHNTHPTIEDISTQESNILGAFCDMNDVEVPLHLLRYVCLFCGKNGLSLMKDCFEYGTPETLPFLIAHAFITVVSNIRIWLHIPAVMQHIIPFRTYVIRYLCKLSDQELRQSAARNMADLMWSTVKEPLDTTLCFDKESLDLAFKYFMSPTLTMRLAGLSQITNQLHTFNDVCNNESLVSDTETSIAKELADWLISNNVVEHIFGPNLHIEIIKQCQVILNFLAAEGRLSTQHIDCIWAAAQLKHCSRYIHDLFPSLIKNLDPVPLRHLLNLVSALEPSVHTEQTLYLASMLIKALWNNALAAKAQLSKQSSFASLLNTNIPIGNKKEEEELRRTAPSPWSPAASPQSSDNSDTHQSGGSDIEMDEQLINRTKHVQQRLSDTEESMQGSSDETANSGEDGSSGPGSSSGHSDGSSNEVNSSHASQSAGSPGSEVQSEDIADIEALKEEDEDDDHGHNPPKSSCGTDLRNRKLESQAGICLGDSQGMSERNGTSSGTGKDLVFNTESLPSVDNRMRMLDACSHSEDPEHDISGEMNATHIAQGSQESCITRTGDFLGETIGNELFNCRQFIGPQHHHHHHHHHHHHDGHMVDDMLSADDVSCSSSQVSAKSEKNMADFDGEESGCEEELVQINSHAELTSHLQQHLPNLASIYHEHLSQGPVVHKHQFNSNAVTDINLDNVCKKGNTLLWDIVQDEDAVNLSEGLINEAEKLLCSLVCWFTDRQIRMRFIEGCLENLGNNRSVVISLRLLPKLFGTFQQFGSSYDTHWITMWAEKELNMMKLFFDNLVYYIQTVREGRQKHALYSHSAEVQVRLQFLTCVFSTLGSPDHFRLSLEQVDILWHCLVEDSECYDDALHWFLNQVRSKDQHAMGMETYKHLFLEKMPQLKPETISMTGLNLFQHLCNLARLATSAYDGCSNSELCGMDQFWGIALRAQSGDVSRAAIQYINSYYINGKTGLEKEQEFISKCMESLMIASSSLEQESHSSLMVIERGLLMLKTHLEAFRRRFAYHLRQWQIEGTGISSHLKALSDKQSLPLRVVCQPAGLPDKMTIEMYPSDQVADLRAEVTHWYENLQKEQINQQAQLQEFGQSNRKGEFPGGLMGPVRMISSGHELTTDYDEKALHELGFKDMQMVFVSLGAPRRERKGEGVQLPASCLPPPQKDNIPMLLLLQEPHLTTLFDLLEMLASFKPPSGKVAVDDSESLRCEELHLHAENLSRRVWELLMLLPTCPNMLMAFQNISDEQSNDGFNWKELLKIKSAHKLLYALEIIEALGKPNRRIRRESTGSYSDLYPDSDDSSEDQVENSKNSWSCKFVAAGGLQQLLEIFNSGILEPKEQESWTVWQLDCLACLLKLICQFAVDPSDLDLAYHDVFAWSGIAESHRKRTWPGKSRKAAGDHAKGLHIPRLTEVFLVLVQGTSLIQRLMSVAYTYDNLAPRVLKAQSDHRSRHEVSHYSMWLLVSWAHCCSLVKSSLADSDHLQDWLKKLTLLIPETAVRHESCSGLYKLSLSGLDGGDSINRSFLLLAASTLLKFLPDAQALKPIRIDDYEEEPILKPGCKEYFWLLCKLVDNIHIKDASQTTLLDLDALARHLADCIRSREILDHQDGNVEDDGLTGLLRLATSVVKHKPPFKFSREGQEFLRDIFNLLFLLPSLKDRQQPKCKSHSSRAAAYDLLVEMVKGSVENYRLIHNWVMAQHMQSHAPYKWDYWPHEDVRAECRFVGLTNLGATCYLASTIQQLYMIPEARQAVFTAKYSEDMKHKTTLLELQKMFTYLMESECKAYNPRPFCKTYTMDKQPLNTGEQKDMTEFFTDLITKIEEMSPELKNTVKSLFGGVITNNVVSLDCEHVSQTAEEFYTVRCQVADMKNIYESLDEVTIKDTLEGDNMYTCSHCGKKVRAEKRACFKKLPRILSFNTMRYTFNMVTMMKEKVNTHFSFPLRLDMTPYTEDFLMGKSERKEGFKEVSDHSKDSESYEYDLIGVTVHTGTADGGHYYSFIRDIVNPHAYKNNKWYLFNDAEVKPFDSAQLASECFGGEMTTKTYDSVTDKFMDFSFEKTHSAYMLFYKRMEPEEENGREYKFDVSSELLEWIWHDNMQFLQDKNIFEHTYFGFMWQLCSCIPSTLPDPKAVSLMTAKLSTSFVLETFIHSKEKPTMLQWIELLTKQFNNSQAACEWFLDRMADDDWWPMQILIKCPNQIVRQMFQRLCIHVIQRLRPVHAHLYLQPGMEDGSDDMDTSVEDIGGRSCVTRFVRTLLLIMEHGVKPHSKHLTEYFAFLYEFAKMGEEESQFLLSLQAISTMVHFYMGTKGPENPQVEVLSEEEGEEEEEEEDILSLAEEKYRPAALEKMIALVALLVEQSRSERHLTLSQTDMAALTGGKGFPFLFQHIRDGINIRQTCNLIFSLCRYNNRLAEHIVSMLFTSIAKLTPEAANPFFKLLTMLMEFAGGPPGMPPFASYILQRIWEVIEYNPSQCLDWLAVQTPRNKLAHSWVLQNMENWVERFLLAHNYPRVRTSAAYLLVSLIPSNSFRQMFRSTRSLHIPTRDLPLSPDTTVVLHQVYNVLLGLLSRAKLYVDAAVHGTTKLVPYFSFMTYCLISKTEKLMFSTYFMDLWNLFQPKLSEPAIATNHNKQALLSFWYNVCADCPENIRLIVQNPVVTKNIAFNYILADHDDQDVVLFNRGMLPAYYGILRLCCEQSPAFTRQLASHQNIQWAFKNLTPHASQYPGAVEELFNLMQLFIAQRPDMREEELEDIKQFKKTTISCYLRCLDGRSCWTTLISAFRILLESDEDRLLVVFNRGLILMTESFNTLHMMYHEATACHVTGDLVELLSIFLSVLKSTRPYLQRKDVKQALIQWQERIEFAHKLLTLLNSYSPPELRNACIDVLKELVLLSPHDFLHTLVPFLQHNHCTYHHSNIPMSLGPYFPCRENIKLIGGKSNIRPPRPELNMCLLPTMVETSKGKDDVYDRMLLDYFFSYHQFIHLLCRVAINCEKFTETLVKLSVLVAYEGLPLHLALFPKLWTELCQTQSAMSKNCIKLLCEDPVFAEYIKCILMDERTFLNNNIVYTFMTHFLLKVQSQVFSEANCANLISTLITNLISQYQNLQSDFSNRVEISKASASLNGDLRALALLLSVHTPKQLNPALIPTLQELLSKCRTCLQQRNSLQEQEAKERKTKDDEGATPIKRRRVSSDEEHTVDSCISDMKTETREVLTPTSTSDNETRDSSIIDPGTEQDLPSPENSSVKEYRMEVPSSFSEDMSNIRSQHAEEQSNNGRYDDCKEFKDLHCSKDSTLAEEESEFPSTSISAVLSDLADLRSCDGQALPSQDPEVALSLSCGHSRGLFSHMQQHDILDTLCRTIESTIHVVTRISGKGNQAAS
Summary of the method: (§1)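 HEK293T lysate (495 µg per sample, in Tris/CHAPS/IGEPAL buffer with protease inhibitors) was exposed in triplicate for 3 h to fragment at 200 µM or to vehicle, then to Biotin-Ahx-Ub-VS at 0.5 µM final for 1 h. Labelled DUBs were enriched on NeutrAvidin, digested with LysC and trypsin, and analysed by diaPASEF LC-MS/MS. Spectronaut label-free quantities were normalised to the global median, and values are average log2 ratios of fragment over vehicle from an unpaired t-test. Only proteins with ≥2 unique peptides were used.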

USP36 = molecular target: T1, USP36 (UniProt Q9P275)
T1 sequence (whole entry): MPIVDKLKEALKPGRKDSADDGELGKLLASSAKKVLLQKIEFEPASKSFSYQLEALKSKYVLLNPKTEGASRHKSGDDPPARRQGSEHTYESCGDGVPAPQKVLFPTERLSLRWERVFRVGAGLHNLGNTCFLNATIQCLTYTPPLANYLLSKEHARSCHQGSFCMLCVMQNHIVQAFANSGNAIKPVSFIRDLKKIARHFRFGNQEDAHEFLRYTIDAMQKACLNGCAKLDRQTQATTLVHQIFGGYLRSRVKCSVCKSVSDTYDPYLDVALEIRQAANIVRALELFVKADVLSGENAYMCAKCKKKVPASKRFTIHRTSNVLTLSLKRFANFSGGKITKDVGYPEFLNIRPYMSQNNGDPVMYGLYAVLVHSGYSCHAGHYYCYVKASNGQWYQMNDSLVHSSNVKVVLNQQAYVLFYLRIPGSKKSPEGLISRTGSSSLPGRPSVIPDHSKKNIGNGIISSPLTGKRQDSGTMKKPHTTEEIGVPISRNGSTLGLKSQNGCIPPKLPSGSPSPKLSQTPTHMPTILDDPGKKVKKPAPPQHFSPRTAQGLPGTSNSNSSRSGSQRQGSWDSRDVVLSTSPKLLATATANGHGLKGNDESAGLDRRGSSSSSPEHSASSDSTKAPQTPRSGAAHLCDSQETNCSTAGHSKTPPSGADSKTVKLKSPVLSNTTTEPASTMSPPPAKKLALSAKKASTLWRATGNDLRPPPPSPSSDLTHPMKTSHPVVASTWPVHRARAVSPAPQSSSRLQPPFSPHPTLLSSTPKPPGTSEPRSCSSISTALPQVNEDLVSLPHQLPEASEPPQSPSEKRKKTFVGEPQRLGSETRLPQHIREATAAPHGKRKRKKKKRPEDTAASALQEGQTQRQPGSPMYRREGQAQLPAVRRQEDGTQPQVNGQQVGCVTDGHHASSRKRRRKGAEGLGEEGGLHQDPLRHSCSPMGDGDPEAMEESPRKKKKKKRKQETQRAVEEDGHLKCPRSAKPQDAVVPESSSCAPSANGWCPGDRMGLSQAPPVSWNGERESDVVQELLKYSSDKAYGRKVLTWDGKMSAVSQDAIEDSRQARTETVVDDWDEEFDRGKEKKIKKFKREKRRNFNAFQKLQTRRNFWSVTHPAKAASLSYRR
Summary of the method: as §1

USP38 = molecular target: T2, USP38 (UniProt Q8NB14)
T2 sequence (whole entry): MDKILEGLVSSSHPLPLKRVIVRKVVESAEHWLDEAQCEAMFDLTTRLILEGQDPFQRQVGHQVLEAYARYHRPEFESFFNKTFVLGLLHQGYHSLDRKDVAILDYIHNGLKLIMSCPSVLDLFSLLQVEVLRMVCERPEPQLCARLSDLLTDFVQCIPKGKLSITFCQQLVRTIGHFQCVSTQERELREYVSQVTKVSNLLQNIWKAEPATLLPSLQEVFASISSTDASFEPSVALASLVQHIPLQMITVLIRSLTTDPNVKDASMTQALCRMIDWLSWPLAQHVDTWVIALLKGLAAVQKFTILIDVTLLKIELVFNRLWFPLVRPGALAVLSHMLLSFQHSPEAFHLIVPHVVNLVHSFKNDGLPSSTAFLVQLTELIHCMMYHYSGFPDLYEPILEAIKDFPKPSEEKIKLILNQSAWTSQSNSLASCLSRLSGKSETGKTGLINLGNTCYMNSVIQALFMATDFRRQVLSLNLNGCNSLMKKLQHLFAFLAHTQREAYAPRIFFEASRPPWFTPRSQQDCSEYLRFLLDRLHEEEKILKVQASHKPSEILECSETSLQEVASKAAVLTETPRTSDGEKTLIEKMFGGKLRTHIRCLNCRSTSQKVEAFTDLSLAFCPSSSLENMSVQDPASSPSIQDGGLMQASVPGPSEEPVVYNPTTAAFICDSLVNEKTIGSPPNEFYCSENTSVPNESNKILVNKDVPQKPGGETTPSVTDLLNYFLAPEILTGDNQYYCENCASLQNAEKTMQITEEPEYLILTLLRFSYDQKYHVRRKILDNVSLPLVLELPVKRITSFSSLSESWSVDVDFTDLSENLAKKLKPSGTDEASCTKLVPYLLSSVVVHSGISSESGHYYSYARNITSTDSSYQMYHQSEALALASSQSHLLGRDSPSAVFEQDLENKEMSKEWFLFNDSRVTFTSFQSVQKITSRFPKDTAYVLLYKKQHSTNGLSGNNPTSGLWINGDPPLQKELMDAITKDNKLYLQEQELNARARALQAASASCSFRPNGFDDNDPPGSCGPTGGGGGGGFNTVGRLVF
Summary of the method: as §1

USP39 = molecular target: T3, USP39 (UniProt Q53GS9)
T3 sequence (whole entry): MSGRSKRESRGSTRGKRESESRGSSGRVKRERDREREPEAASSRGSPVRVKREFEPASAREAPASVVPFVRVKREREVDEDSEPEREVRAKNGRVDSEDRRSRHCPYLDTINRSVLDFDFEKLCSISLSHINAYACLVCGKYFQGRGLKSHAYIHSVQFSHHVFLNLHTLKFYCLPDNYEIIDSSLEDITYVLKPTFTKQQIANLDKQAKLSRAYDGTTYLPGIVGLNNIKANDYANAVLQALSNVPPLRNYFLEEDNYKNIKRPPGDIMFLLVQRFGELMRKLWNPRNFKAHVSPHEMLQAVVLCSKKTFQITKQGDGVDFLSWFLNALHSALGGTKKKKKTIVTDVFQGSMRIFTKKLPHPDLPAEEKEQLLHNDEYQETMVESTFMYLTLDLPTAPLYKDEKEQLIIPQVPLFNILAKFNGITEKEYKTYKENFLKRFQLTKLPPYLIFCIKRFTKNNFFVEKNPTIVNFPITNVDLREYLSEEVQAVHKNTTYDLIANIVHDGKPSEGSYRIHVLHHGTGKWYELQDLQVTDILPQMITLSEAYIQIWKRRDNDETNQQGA
Summary of the method: as §1

USP4 = molecular target: T4, USP4 (UniProt Q13107)
T4 sequence (whole entry): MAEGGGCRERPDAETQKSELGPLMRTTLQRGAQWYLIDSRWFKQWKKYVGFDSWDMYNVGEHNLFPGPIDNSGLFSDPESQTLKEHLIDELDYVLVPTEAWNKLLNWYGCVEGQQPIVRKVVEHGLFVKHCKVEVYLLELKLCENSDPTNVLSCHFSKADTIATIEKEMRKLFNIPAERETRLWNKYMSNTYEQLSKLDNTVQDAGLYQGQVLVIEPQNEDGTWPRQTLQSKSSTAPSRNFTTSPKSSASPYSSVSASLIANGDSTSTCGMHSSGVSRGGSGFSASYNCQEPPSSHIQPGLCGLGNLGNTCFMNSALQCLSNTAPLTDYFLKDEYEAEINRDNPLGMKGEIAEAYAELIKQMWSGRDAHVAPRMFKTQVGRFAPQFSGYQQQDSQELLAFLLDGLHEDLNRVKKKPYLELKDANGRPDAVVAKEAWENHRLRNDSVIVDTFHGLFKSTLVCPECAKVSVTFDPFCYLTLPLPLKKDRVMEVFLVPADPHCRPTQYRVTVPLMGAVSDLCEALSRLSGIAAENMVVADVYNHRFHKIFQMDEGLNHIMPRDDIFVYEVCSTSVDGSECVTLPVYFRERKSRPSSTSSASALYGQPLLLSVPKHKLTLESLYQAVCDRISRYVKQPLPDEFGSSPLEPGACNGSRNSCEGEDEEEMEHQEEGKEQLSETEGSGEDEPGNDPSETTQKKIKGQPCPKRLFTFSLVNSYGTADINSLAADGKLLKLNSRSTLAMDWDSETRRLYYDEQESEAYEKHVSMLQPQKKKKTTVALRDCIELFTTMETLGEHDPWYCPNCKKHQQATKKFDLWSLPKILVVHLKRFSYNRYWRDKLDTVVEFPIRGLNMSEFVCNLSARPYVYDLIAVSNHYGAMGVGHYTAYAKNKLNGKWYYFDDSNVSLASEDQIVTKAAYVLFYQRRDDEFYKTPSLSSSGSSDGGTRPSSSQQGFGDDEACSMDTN
Summary of the method: as §1

Measured: log2 ratio of Biotin-Ahx-Ub-VS probe labelling

O=C(CCl)N1CCC(c2nc3ccccc3o2)CC1
inactive: USP34 -0.0485 | USP36 -0.24 | USP38 -0.183 | USP39 0.016 | USP4 -0.231
